Screens as filed in PubChem BioAssay.
In the library only some 10% were active in any assay of this set; here they are far more common.
NIH3T3 tox = Cytotoxic Profiling in NIH 3T3 Cell Line of Diverse Libraries Using Quantitative High-Throughput Screening; AID 1345082, 2018; NIH 3T3 viability, CellTiter-Glo ATP luminescence, 48-72 h; actives 4.3% (n = 94,000); Potency, µM (top dose mostly 96.7 µM), for inactives: top-dose activity change, negative = cytotoxicity, hits mostly inhibitors; also: nearly all actives have a fitted effect of over 55% in size
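Viability of NIH 3T3 cells after 48 or 72 hr compound treatment at 37 °C was assessed by CellTiter-Glo, with luminescence imaged following a 10 min room-temperature step.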
HEK cytotox = Cytotoxic Profiling in HEK 293 Cell Line of Diverse Libraries Using Quantitative High-Throughput Screening. Potency, µM (series often up to 115 µM), for the others: at the highest dose activity change, negative = cytotoxicity, actives largely listed as inhibitors. HEK 293 viability, ATP luminescence (CellTiter-Glo), 48-72 h. actives 6.6% (n = 94,000); also: nearly all actives have a fitted effect of over 60% in size
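ATP-coupled CellTiter-Glo luminescence served as viability read-out, recorded 10 min after reagent addition at room temperature. HEK 293 cells, 250 cells/well, had been incubated with pintool-transferred compound for 48 or 72 hr at 37 degree Celsius.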
FLuc inh = Firefly luciferase inhibition profiling of diverse chemical library using quantitative high-throughput screening; Luciferin 4-monooxygenase (Photinus pyralis), P08659; purified P. pyralis luciferase, luminescence, biochemical; Potency, µM (top dose mostly 115 µM), actives largely listed as inhibitors; actives 2.5% (n = 76,000); also: nearly all actives have a fitted effect of over 65% in size
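FLuc 10nM, D-luciferin 10uM, ATP 10uM, Mg acetate 10mM, Tris acetate pH 7.5, Tween/BSA; cpd qHTS; enzyme added last; CCD luminescence.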
hNpr1 antagonist = Natriuretic polypeptide receptor (hNpr1) antagonism - Primary qHTS. HEK293 hNpr1 GloSensor cGMP, ANP-stimulated luminescence. actives 1.6% (n = 76,000). Potency, µM (top dose mostly 46.3 µM), for the others: top-dose activity change, negative = inhibition, hits mostly inhibitors. AID 1347048, 2019. Atrial natriuretic peptide receptor 1 (Homo sapiens), P16066; calls by dose curve; also: nearly all actives have a fitted effect of over 60% in size
Target sequence (P16066 whole entry, looked up): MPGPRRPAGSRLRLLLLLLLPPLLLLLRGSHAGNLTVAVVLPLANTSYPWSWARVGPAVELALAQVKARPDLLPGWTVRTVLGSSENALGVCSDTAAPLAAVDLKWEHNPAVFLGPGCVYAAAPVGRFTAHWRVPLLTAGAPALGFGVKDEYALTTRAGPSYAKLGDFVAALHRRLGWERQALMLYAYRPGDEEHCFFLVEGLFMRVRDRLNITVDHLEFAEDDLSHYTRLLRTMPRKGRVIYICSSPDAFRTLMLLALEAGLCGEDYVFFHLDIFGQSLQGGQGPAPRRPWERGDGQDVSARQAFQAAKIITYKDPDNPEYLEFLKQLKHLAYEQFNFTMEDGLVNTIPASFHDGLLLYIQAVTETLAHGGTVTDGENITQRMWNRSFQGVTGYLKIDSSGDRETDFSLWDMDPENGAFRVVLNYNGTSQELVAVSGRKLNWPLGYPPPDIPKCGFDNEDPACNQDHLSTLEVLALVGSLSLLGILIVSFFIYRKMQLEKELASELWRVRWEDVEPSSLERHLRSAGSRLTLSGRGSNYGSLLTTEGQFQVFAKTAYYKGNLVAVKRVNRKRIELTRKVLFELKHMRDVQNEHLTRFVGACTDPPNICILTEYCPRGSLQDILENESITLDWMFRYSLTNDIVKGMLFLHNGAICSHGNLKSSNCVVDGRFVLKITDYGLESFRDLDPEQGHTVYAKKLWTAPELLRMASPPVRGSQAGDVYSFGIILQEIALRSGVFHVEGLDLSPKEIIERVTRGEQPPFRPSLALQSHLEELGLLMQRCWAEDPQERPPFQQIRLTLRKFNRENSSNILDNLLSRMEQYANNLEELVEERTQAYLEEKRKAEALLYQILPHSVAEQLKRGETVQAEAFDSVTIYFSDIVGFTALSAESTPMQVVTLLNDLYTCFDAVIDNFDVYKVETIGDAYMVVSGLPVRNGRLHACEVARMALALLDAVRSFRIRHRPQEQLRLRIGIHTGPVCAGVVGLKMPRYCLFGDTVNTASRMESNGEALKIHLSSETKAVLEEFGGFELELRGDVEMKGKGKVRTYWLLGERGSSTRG
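Compound pre-incubated 30 min at room temperature on GloSensor-loaded HEK293 cells stably carrying hNpr1 and the pGS-40F cGMP biosensor. Stimulation uses hNppA at 0.1 nM final; luminescence is taken at baseline and 20 min post-agonist.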
GPT2 inh = Primary qHTS assay for inhibitors of Glutamate pyruvate transaminase 2 (GPT2) | actives 0.25% (n = 100,000) | AID 1671188, 2021 | Alanine aminotransferase 2 (Homo sapiens), Q8TD30 | Potency, µM (doses to about 57.7 µM), without a hit: at the top dose activity change, negative = inhibition, most hits filed as inhibitors | Recombinant GPT2, coupled pyruvate oxidase/HRP Amplex Red fluorescence; also: nearly all actives have a fitted effect of over 60% in size
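Fluorescence read-out: pyruvate from GPT2 turnover coupled to pyruvate oxidase, HRP and Amplex Red (0.2mM ThPP, 0.2U/mL PO and HRP, 50uM Amplex final). Substrates 250uM a-KG, 2mM L-alanine; enzyme 10ng/uL; 30 min RT.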
* marks the source's active call; other numbers are inactive results; i = inactive; ? = inconclusive; . = no result given; ! = not active in a repeat; [ ] = remark or other dose. Unless noted, calls follow the shape of the dose curve; as a rule, active = well fitted curve in the direction sought with a large enough effect; inconclusive = small, poorly fitted or top-dose-only effect, or another doubt; inactive = no such curve, though single readings can be large; an effect the other way counts as inactive or inconclusive. % is scaled to controls: 0 for no effect and ±100 for the full control effect; potency is read from the fitted curve at half-maximal effect.

SMILES	NIH3T3 tox	HEK cytotox	FLuc inh	hNpr1 antagonist	GPT2 inh
N[C@H]1CN(c2cncc(C(=O)N3CCCCC3)n2)C[C@@H]1C1CC1	-15.0%	1.5%	i	5.0%	0.2%[11.5 µM]
COc1ccc(CN2CCN(c3nc(C)ccc3C#N)CC2CCO)cc1C (stereo not given)	?	50.1µM*	i	-18.5%	-3.3%[11.5 µM]
CC(=O)NC[C@@H]1C=C(C)[C@H](Cc2nc3ccc(C)cc3[nH]2)C[C@H]1C(C)C	70.8µM*	?	i	?	-12.7%[88.5 µM]
O=C(CC1CCCC1)N1CCC(c2nc(C3CCOCC3)no2)C1 (stereo not given)	-18.9%	-7.7%	i	-21.4%	3.5%
Cc1cccc(CN2CCC3(CC2)COCCN3C(=O)OCc2ccccc2)c1	39.8µM*	39.8µM*	i	-7.7%[70.6 µM]	-14.6%[88.5 µM]
COc1ccc(C(=O)Nc2ncc(-c3ccc(OC)nc3)c3c2OCC3)cc1	?	-21.0%[172 µM]	?	-11.1%[70.6 µM]	-28.7%[88.5 µM]
O=C(Nc1ccc2c(c1)OCCO2)N1CCCC(Cn2cnc3cccnc32)C1 (stereo not given)	-0.9%	6.3%	28.2µM*	2.9%	i
CC(C)Cn1ccc2c(NC(=O)C[C@H]3NC(=O)c4ccccc4NC3=O)cccc21	28.2µM*	?	i	-13.2%	i
O=C(C1CCCN(c2nccc(Nc3ccccc3F)n2)C1)N1CCCC1 (stereo not given)	31.6µM*	44.7µM*	.	.	?
CCOCCOC1CCN(C(=O)c2cc(-c3cccc(OC)c3)n[nH]2)CC1	-28.0%	-22.5%	25.1µM*	-2.6%	?
COc1ccc(-c2nn(-c3ccc(C)cc3C)c(OC(C)=O)c2-c2ccc(NC(C)=O)cc2)c(OC)c1	?	-29.5%	i	-13.3%	?
Cc1cc(=O)n(CC(=O)Nc2ccc(Cl)cc2)c(N2CCc3ccccc3C2)n1	?	?	i	-16.4%	i
COc1ccc(C(=O)N2CCC3(CC2)CC(Cc2nc(-c4cnccn4)no2)CCO3)c(OC)n1 (stereo not given)	2.3%	-1.2%	i	-1.0%	-14.4%
COc1ccc(C(=O)N[C@@H]2CCC[C@@H]2C(=O)NCCCc2ccccc2)cn1	-31.3%	-24.5%	i	1.2%	i
CC(C)c1ccc(CN2CCCC3(CCN(C(=O)c4ccnn4C)C3)C2)cc1 (stereo not given)	-26.8%	39.8µM*	i	-14.9%	i
O=C(NCC(=O)N1CCN(Cc2ccccc2)CC1)c1cccc(-c2ccc(C(F)(F)F)cc2)c1	?	?	.	.	-3.4%
COc1ccc(C(=O)N2CCCn3nc(C)c(-c4ccccc4-c4ccccc4)c32)cn1	?	?	i	-18.1%[70.6 µM]	-10.0%[88.5 µM]
CN1Cc2ncnc(NCCc3ccc(F)cc3)c2CN(c2ccc(Cl)cc2)C1=O	?	?	i	-21.7%	i
O=C(NCCc1ccc(Cl)cc1)C1CN(c2cccc(Cl)c2)C(=O)N1 (stereo not given)	35.5µM*!	?	i	7.6%	i
COc1ccc(-c2nnc(C[C@@H]3C[C@@H](C(C)C)[C@H](CNCc4cccnc4)C=C3C)o2)cc1	?	?	i	-29.8%	4.9%
Cc1cc(C)n(CCC(=O)N2CC(Oc3cccc(-c4nc(-c5ccccc5)no4)c3)C2)n1	39.8µM*	?	28.2µM*	?	i
COCCN1CCOc2nc(-c3ccc(Oc4ccccc4)cc3)ncc2C1=O	?	56.2µM*	22.4µM*	22.4µM*	-11.1%[88.5 µM]
COc1ccc(-c2cc(N3CCN(C(=O)c4cc(F)ccc4Cl)CC3)n[nH]2)cc1	?	?	i	-6.1%	i
Cc1ccc(Nc2ccnc(N3CCC(C(=O)NCCCc4ccccc4)CC3)n2)cc1	12.6µM*	?	.	.	i
Cn1ncc2c(C(=O)NC3CC3)cc(-c3ccc(Cl)cc3)nc21	79.4µM*	?	.	.	?
CS(=O)(=O)c1ccc(-c2cnc([C@@H]3COCCN3Cc3cnc4ccccc4c3)[nH]2)cc1	-16.0%	-22.6%	i	4.7%	-9.5%
Cc1ccc(CNC(=O)c2cc3c(N(C)Cc4ccccc4)nc(C)cn3n2)cc1	?	?	i	7.2%	i
